Screening data (PubChem)
HPGD block – inhibitors of human 15-hydroxyprostaglandin dehydrogenase (HPGD) | P15428 | purified HPGD, NADH fluorescence kinetic, PGE2 substrate | Potency, µM, hits mostly inhibitors | 4.3% of 150,000 active; active = well fitted inhibition curve with a large enough effect, not every such curve was filed as active; inconclusive = small, poorly fitted or top-dose-only effect, or another doubt; inactive = no such curve, though single readings can be large or run the other way
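NADH formation kinetics: reaction with 30 uM PGE2 and 1 mM NAD+ (final), 20 nM enzyme, Tris-HCl pH 8 with Tween 20, after 15 min compound preincubation at room temperature. Fluorescence change, last versus first of five reads.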
CBFb RUNX1 block – blocks binding between human CBF-beta and RUNX1. Q01196+Q13951. AlphaScreen CBFb-His/RUNX1-biotin binding, biochemical. Potency, µM (top dose mostly 59.8 µM), hits mostly inhibitors. 230,000 tested, under 10 active. AID 1477
Target sequence (Q01196 whole entry, looked up): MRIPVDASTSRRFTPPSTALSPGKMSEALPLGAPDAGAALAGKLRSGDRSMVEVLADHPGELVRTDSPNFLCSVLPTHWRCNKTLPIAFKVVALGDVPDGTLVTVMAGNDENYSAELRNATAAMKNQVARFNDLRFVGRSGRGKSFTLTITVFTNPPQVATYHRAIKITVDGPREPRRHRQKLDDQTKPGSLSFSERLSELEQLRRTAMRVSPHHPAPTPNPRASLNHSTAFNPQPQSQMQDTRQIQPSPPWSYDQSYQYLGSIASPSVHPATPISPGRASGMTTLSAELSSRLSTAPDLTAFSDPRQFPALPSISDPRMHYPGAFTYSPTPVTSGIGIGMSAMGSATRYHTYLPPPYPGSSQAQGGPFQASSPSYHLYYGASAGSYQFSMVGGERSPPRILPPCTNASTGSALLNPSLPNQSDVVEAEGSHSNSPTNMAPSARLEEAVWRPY
Target sequence (Q13951 whole entry, looked up): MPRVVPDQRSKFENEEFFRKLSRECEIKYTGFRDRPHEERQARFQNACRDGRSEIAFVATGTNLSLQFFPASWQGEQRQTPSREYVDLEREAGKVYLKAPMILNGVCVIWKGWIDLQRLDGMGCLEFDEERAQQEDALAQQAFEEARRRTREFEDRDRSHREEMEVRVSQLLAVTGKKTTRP
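AlphaScreen proximity signal reports loss of binding between His-tagged CBF-beta and biotin-labelled RUNX1, each at 30 nM. Proteins are pre-associated for 20 minutes, compounds added for 15 minutes, then beads for 90 minutes, all at ambient temperature.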
HTT cytoprotect – protects HTT-Q103 PC12 cells, measured by ATP | PC12 HTT-Q103 induced, cytoprotection, ATP luminescence, 40 h | Potency, µM (highest dose often 56.4 µM), hits mostly activators | 0.14% of 230,000 active; also: nearly all actives have a fitted effect of over 45% in size
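PC12 cells with ecdysone-inducible HTT exon 1 Q103-GFP, induced with 100 nM tebufenozide and co-treated with library compounds in a dose series (1536-well, 1500 cells/well). Cytoprotection read as ATP content by ATPlite luminescence.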
ALDH1A1 inh – inhibitors of human aldehyde dehydrogenase 1A1 | P00352 | Purified ALDH1A1, NADH fluorescence, propionaldehyde substrate | Potency, µM (top dose mostly 75.3 µM), hits mostly inhibitors | 7.3% of 220,000 active; active = well fitted inhibition curve with a large enough effect, not every such curve was filed as active; inconclusive = small, poorly fitted or top-dose-only effect, or another doubt; inactive = no such curve, though single readings can be large or run the other way
HttQ103 aggreg – reduces HttQ103-GFP aggregates in PC12 cells | PC12 HttQ103-GFP aggregates, Acumen cytometry, 40 h | Potency, µM (highest dose often 46.1 µM), actives largely listed as inhibitors | AID 1688 | 1.1% of 220,000 active; also: nearly all actives have a fitted effect of over 60% in size
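Ecdysone-promoter PC12 model expressing HTT exon 1 Q103 fused to GFP, induced by tebufenozide at 100 nM final. Compounds titrated; aggregates sized 1–25 µm scored on a 488 nm laser cytometer.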
PNC assembly inh – blocks assembly of the perinucleolar compartment. PC3M PTB-GFP, PNC prevalence imaging, 16 h; hits give low values. AID 2417. activity change (PNC), negative = inhibition, % at 10 µM. 3.1% of 140,000 active;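 active = readout at or below -70, meaning at least 70% loss of cells showing the perinucleolar compartment, a nuclear body marking cancer cells; inconclusive = readout between -30 and a set limit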
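Compounds are pinned in duplicate onto adhered PC3M cells stably expressing GFP-tagged PTB and incubated 16 h at 37 C. Cells are then fixed, nuclei stained with Hoechst, and PNC-positive cells counted.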
Hits are given with their value; . = inactive; ? = inconclusive; / = no result shown; [ ] = another dose, or the depositor's remark. Hits are enriched below; roughly 11% of the tested compounds scored in any of these assays. Unless noted, calls follow the shape of the dose curve; as a rule, active = well fitted curve in the direction sought with a large enough effect; inconclusive = small, poorly fitted or top-dose-only effect, or another doubt; inactive = no such curve, though single readings can be large; an effect the other way counts as inactive or inconclusive.

SMILES	HPGD block	CBFb RUNX1 block	HTT cytoprotect	ALDH1A1 inh	HttQ103 aggreg	PNC assembly inh
CCCOc1ccc(/C(O)=C2\C(=O)C(=O)N(CCCOC)C23C(=O)N(C)c2ccccc23)cc1 (centres undefined)	.	.	.[0.074 µM]	.	.	-106
O=C1C=CC2(OCCCO2)C(Br)=C1CO	?	.	.	.	/	/
CCCCCCCCCCCCCCCC(=O)OC[C@@H](COP(=O)([O-])OCC[N+](C)(C)C)OC(=O)CCCCCCCCCCCCCCC	/	.	/	/	/	/
CCc1ccc(S(=O)(=O)Nc2ccc(O)c(C(=O)O)c2)cc1	.	/	/	?	/	/
Cc1cc2ccccn2c1C(=O)c1ccc(S(=O)(=O)N(C)C)cc1	/	.	.	.	?	/
O=c1oc2ccccc2cc1-c1nc(-c2cccs2)cs1	.	?	.	.	.	?
CCOc1ccc(OCC)c(C2C(C#N)=C(N)N(c3cccnc3)C3=C2C(=O)CC(C)(C)C3)c1 (centres undefined)	.	.	.[10 µM]	3.55µM	?	.
Clc1ccc(-c2nnc(CSc3nnc(-c4cccs4)n3Cc3ccccc3)o2)cc1	.	.	/	.	?	.
CC(C)(N)C(=O)N[C@@H]1C(=O)N2[C@@H]1SC(C)(C)[C@H]2C(=O)O	.	/	.[10 µM]	.[13.5 µM]	/	/
CCOC(=O)c1c(-c2ccc(C)o2)csc1NC(=O)CSc1nnnn1-c1ccccc1	11µM	.	.	1.6µM	.	.
CNc1ncncc1-c1ccc(C(=O)N(C)C)cc1	?	/	.	?	/	/
O=C1Nc2ccccc2C(=O)C1(Cl)Cc1ccccc1 (centres undefined)	7.1µM	.	.	14µM	.	.
CC1CCN(S(=O)(=O)c2cccc(C(=O)Nc3ccccc3)c2)CC1	/	.	.[10 µM]	.	.[9.22 µM]	/
CC(=O)NC(NC(C)=O)c1ccc(N(C)C)cc1	.	.	.	2.2µM	.	.
Cc1nc(N2CCc3ccccc3C2)[nH]c(=O)c1Cc1ccccc1	/	.	.[10 µM]	.	.[9.22 µM]	/
O=C(CCN1Cc2ccccc2C1)c1ccc2c(c1)OCCO2	.	.	.	1.3µM	?	.
COc1ccccc1CNc1ncnc2ccc(-c3cccnc3)cc12	?	/	.	.	/	/
Nc1[nH]n2c(=O)cc(-c3ccccc3)nc2c1N=Nc1ccccc1	.	.	.	.	3.16µM	.
O=C(Nc1nnc(-c2ccncc2)o1)c1cccc(N2C(=O)CCC2=O)c1	/	?	.	.	.	/
CCN(CC)c1ccc(C(=S)NCc2ccccc2)cc1	/	?	.	10µM	?	/
Cc1cc(C)nc(NS(=O)(=O)c2ccc(NC(=O)CSc3nc4ccccc4[nH]3)cc2)n1	.	.	.[10 µM]	20µM	.	.
O=C(N/N=C/c1c(Nc2cccc(C(F)(F)F)c2)nc2ccccn2c1=O)c1ccccc1[N+](=O)[O-]	.	.	.[10 µM]	.	?	-112.6
CC(C)OC(=O)CSc1nnc2c3ccccc3n(C)c2n1	/	.	.[10 µM]	?	.[9.22 µM]	/
Cc1ccc(C(C#N)c2ccc(Cl)nn2)cc1 (centres undefined)	/	.	.[10 µM]	8.9µM	.	/
CN(C)c1ccc(/C=C(/NC(=O)c2ccccc2)C(=O)N/N=C/c2ccc([N+](=O)[O-])c(O)c2)cc1	15.8µM	.	.[10 µM]	3.98µM	.	.
SMILES	HPGD block	CBFb RUNX1 block	HTT cytoprotect	ALDH1A1 inh	HttQ103 aggreg	PNC assembly inh
O=C(NN=C1CCCCCCCCCCC1)c1cccc(S(=O)(=O)N2CCOCC2)c1	.	.	.[10 µM]	13µM	.	.
O=C1c2ccsc2SCCN1Cc1c(Cl)cccc1Cl	.	.	.[10 µM]	.	22µM	.
CCCC(c1nnnn1CC1CCCO1)N1CCN(c2ccccc2)CC1 (centres undefined)	/	.	.[10 µM]	.	.[9.22 µM]	/
Cc1cc2cc(CNC(=O)c3ccco3)ccc2n1C	/	.	.[10 µM]	/	.[9.22 µM]	/
COc1ccccc1-c1nnc2sc(-c3cnccn3)nn12	25µM	.	.	?	.	.
O=S(=O)(NCCSc1ccc(Cl)cc1)c1ccc2c(c1)OCCO2	.	.	.	14.1µM	?	.
O=[N+]([O-])c1ccc(N=Nc2ccc(O)cc2O)cc1	.	.	.	10µM	1.26µM	.
CCOC(=O)NC(O)C(=O)c1ccc(F)cc1 (centres undefined)	/	.	.	22µM	.	/
CCCCCC(C)N (centres undefined)	.	.	.	.	.	/
CC(=O)N[C@H](CC(C)C)C(=O)O	.	.	.	.	.	/
CCN1/C(=C/C=C/c2oc3ccc(-c4ccccc4)cc3[n+]2CC)Oc2ccc(-c3ccccc3)cc21	/	.	.[10 µM]	?	0.35µM	/
Cc1ccc(C(=O)CSc2nc3cc(S(=O)(=O)N4CCOCC4)ccc3o2)cc1	25.1µM	.	.[10 µM]	14.1µM	.	.
COCCNc1nc(-c2ccoc2)nc2ccccc12	/	/	.	.	/	/
COc1ccc(/C(O)=C2/C(=O)C(=O)N(CCN3CCOCC3)C2c2cccnc2)cc1OC (centres undefined)	.	.	.[10 µM]	25µM	.	.
O=C(CSc1nnc(-c2ccc(O)cc2)n1Cc1ccccc1)NNC(=O)c1ccc(Br)cc1	.	.	.[10 µM]	?	.	.
CCS(=O)(=O)CCSc1nc2ccccc2s1	.	.	.[10 µM]	?	.	.
CC[C@H]1CN(C)[C@H]2Cc3c([nH]c4ccccc34)C(=O)C[C@H]1[C@H]2C(=O)OC	.	/	.[10 µM]	?	/	/
CCc1cc(SC#N)cc(C)c1NC(=O)CCl	15.8µM	.	.[10 µM]	.	.	.
Cc1ccccc1Nc1nc(N)nc(CN2C(=O)NC3(CCCCC3C)C2=O)n1 (centres undefined)	.	.	.	.	.	.
CC[C@H](C)C(=O)O[C@@H]1CCC=C2C=C[C@H](C)[C@@H](CC[C@H]3C[C@@H](O)CC(=O)O3)[C@H]21	/	/	.[1.9 µM]	/	/	/
COc1cc(C(=O)O[C@@H]2CC(C)=CC[C@@]3(C)CC[C@](O)(C(C)C)[C@H]23)ccc1O	/	/	.	/	/	/
O=C(COC(=O)c1ccccc1Nc1ccc(SC(F)F)cc1)NCc1ccco1	14.1µM	.	.	.	.	.
FC(F)Oc1ccc(NC(=S)NCCc2ccccn2)cc1	/	.	.	.	.	/
CN(C)c1ccc(/C=C(/C#N)C(=O)NCc2ccccc2)o1	.	.	.[10 µM]	?	.	-83
